This note sets out measurements from PubChem BioAssay AID758 (NMMLSC, 2007).

The whole screen tested about 190,000 compounds, of which about 110 (0.058%) were called active. Roughly 2% stayed inconclusive and do not appear here.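 How the source made its calls: active means fluorescent GTP binding to Rab7 beads changed by at least 20 points from the 100% baseline, either direction, mostly lower; inconclusive means compound itself probably fluorescent, or too few beads counted; inactive means the rest.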 The sample as a whole holds a higher share of actives than the screen did.

This experiment concerns Rab7 GTPase wild type (dog), Bodipy-FL-GTP binding. In words: modulators of GTP binding to Rab7, primary screen, biochemical, wildtype, multiplex bead flow cytometry (AID 758).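 Further: median green fluorescence of bound Bodipy-FL-GTP per Rab7 bead population.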 Conditions: GST-Rab7 beads, fluorescent GTP binding, at 10 µM, actives lie on both sides, untreated = 100%, excess cold GTP = 0%. A general note: A flow cytometer gives signals particle by particle.
With `CN(C)/C=C(/C(=O)c1ccccc1Cl)S(C)(=O)=O`, the GTP binding activity (percent of control) is 104% (inactive). On to `O=C(NNC(=S)NCc1ccco1)C(c1ccccc1)c1ccccc1`, for which the GTP binding activity (percent of control) was 105% (inactive). The result for `Cc1cc(=O)n2[nH]c(-c3sccc3-n3c(C)ccc3C)cc2n1` reads 91% (inactive).

`Cc1ccc(NC(=O)CNCc2ccccn2)cc1S(=O)(=O)N(C)C`: the GTP binding activity (percent of control) was 101% (inactive). The result for `O=C(CN1C(=O)c2cccc3cccc1c23)Nc1ccccc1` reads 98% (inactive); that for `CC(=O)NCC(=O)N1CCCC(C(=O)c2ccc3c4c(cccc24)CC3)C1` (configuration not stated), 98% (inactive). With `Cc1ccc(N2C(=O)C(CC(=O)Nc3cccc(F)c3)N(CCc3ccncc3)C2=O)cc1` (configuration not stated) the figure was 97% (inactive); with `Cc1nnc(SCC(=O)NNC(=O)c2ccc(Cl)cc2)n1CC1CCCO1` (configuration not stated), 100% (inactive). The result for `OCC1(Cc2ccccc2C(F)(F)F)CCN(Cc2cccc3cnccc23)CC1` reads 96% (inactive); that for `Cc1ccc(OCCCC(=O)NC(C)c2ccccc2)c(C)c1` (configuration not stated), 97% (inactive). For `CCOc1cnc(-c2c(-c3ccccc3Cl)noc2C)o1`, the GTP binding activity (percent of control) is 96% (inactive). The result for `NS(=O)(=O)c1cccc(NC(=O)COC(=O)/C=C/c2ccco2)c1` reads 94% (inactive); that for `CN(C)C(=O)N1CCNCC1`, 106% (inactive); that for `CCOC(=O)C1(CC2CCCCO2)CCN(Cc2nc(-c3cccs3)oc2C)CC1` (configuration not stated), 99% (inactive).

In the case of `Cc1ccc(NC(=S)NC(=O)c2ccc(-c3ccccc3)cc2)c(C)c1`, the GTP binding activity (percent of control) is 100% (inactive).

For `Cc1[nH]nc(SCC(=O)NCC(C)C)c1[N+](=O)[O-]`, the GTP binding activity (percent of control) was 96% (inactive). The result for `CC(C)CC(CC(C)C)=NNC(=O)c1ccc(CSc2nncn2C)cc1` reads 104% (inactive). With `O=C(O)/C=C/C(=O)NNc1ccc([N+](=O)[O-])cc1` the figure was 96% (inactive); with `O=C(NC(Cc1c[nH]c2ccccc12)C(=O)O)/C(=C/c1ccco1)NC(=O)c1ccccc1` (configuration not stated), 98% (inactive). The result for `CCOCCCNCc1cc(Br)ccc1OCC` reads 95% (inactive); that for `CCOC(=O)C1(CCOc2ccccc2)CCN(C(=O)c2cncs2)CC1`, 93% (inactive); that for `Cc1c(C(=O)O)nnn1-c1nonc1N`, 97% (inactive).

Take `CCc1ccc(/C=C2\SC(N3CCOCC3)=NC2=O)cc1`: the GTP binding activity (percent of control) is 94% (inactive). With `C=CCN(CC=C)S(=O)(=O)c1ccc(C(=O)Nc2nc3c(s2)CCc2ccccc2-3)cc1` the figure was 27% (active). Consider `CCOc1ccc(/C=N/Nc2nncc(-c3ccccc3)n2)cc1OC`, for which the GTP binding activity (percent of control) was 102% (inactive). The result for `Cc1ccc(C2NC(C(=O)O)CS2)cc1` (configuration not stated) reads 103% (inactive); that for `Cc1ccc(NC(=O)c2ccc(Oc3ncccn3)cc2)cc1`, 97% (inactive); that for `Cc1ccc(/C=N/NC(=O)Cn2ccc(C(F)(F)F)n2)o1`, 105% (inactive). With `COCCCNC(=S)NNC(=O)C(O)(c1ccccc1)c1ccccc1` the figure was 109% (inactive); with `CCOc1c(CNCc2ccc(C(=O)O)cc2)cccc1OC`, 103% (inactive).

Take `Cc1ccc(C(=O)NCC(=O)O)s1`: the GTP binding activity (percent of control) is 95% (inactive). With `CCN(CCn1cccn1)Cc1cn[nH]c1-c1ccc(OC)cc1F` the figure was 97% (inactive); with `O=C(CO/N=C/c1ccccc1OC(F)F)NC1CCCC1`, 103% (inactive). The result for `Cn1cnnc1SCC(=O)Nc1ccc(N2CCOCC2)cc1` reads 98% (inactive); that for `CC(Nc1nc(N2CCN(CCO)CC2)nc2ccccc12)c1ccccc1` (configuration not stated), 98% (inactive). For `CCN(CC)CCCSc1nc2ccccc2s1`, the GTP binding activity (percent of control) was 104% (inactive). The result for `NC(=O)c1ccc(CN2CCC(Cc3ccccc3)CC2)cc1` reads 110% (inactive). The result for `C=CCn1nc(-c2ccccc2)c2c(C)onc2c1=O` reads 100% (inactive); that for `CC(=O)c1c(C)[nH]c(C(=O)OCC(=O)NCCC(C)C)c1C`, 95% (inactive). On to `O=C1CS(=O)CN1c1ccc(Oc2ccccc2)cc1` (configuration not stated), for which the GTP binding activity (percent of control) is 93% (inactive). On to `CCCCC(CC)CNC(=O)C(=O)C1C(=O)Nc2ccccc21` (configuration not stated), for which the GTP binding activity (percent of control) was 103% (inactive). For `Cc1cccc(Oc2c([N+](=O)[O-])c(=O)n(C)c3ccccc23)c1`, the GTP binding activity (percent of control) is 100% (inactive).
